Data: PubChem BioAssay (NCI)
About 83,000 compounds went through this panel and 20% of them were active in at least one assay; those are over-represented in the sample as a whole.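 The endpoint reported here, percent growth, reads 100 for growth as untreated, 0 for no net growth and -100 for all cells dead.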 A number with no mark means an inactive call. Calls of active or inactive are those of the source. How the source made its calls: active means growth percent below 10; inactive means the rest.

Tests used:
Assay in all cases: NCI-60 one-dose screen, 48 h (100 = growth as untreated, 0 = no growth, -100 = all killed)
Settings in all cases: 10 µM unless noted
SK-MEL-2 melanoma = tested on: SK-MEL-2 melanoma
EKVX NSCLC = tested on: EKVX NSCLC
SN12C renal = tested on: SN12C renal
UO-31 renal = tested on: UO-31 renal
TK-10 renal = tested on: TK-10 renal
ACHN renal = tested on: ACHN renal
CAKI-1 renal = tested on: CAKI-1 renal
CCRF-CEM leukemia = tested on: CCRF-CEM leukemia
MOLT-4 leukemia = tested on: MOLT-4 leukemia
SR leukemia = tested on: SR leukemia
RPMI-8226 leukemia = tested on: RPMI-8226 leukemia
OVCAR-8 ovarian = tested on: OVCAR-8 ovarian
OVCAR-4 ovarian = tested on: OVCAR-4 ovarian
SK-OV-3 ovarian = tested on: SK-OV-3 ovarian
IGROV1 ovarian = tested on: IGROV1 ovarian
OVCAR-3 ovarian = tested on: OVCAR-3 ovarian
HS 578T breast = tested on: HS 578T breast
NCI/ADR-RES ovarian = tested on: NCI/ADR-RES ovarian
OVCAR-5 ovarian = tested on: OVCAR-5 ovarian
A498 renal = tested on: A498 renal

SMILES | growth (SK-MEL-2 melanoma) | growth (EKVX NSCLC) | growth (SN12C renal) | growth (UO-31 renal) | growth (TK-10 renal) | growth (ACHN renal) | growth (CAKI-1 renal) [%] | growth (CCRF-CEM leukemia) | growth (MOLT-4 leukemia) | growth (SR leukemia) | growth (RPMI-8226 leukemia) | growth (OVCAR-8 ovarian) | growth (OVCAR-4 ovarian) | growth (SK-OV-3 ovarian) [%] | growth (IGROV1 ovarian) | growth (OVCAR-3 ovarian) | growth (HS 578T breast) | growth (NCI/ADR-RES ovarian) | growth (OVCAR-5 ovarian) [%] | growth (A498 renal)
COC(=O)C1=C(C(=O)ONCCN(C)C)C2C=CC1(C(Cc1ccccc1)Nc1ccc(F)cc1)O2 (stereo unspecified) | 97% | 102% | 87% | 81% | 65.4% | -18.8% (active) | 88 | 2.02% (active) | 30.6% | 10.7% | 71.2% | 97.7% | 94.5% | 104 | 92.4% | 39.9% | 125% | 102% |  | 
COc1ccccc1OCC(=O)N1CCCCCC1 | 114% | 89.6% | 103% | 92% | 96.1% | 105% | 84.1 | 101% | 86.9% | 95.1% | 101% | 97.2% |  | 109 | 104% |  | 107% | 103% | 94.8 | 
CC(=O)OC1CCC2(C)C(CCC3C4CC=C(C(C)=O)C4(C)OC(=O)CC32)C1 (stereo unspecified) | 17.7% | 87.2% | 57.8% | 21.3% | -20.2% (active) | 7.04% (active) | 39.4 | -27.5% (active) | -37.1% (active) | -48.4% (active) | -31.7% (active) | -20.4% (active) |  | 109 | 61.5% | -36.2% (active) | 75.1% | 37.5% | 75.1 | 
COc1ccc(Nc2nc(N)nc3c2CCc2occc2-3)cc1 | 106% | 84.1% | 99.5% | 83.7% | 121% | 104% |  | 97.3% | 94.3% | 85.8% | 101% | 102% | 96.9% | 97.8 | 102% | 103% | 105% | 96.2% | 106 | 98.2%
COc1ccc(OC)c(/C=C/[C@H]2O[C@@H](C)[C@H](O)[C@@H]2O)c1 | 91.2% | 107% | 106% | 91.5% | 95.7% | 106% | 96.9 | 98.3% | 93.2% |  | 95.3% | 109% |  |  | 105% | 125% | 111% | 108% | 112 | 
CCCCCCC/C=C/[C@H]1O[C@]2(O)C(=O)C=C3C[C@@H](O[C@@H]4O[C@H](CO)[C@@H](O)C(O)[C@@H]4O)C[C@@H]3[C@H]2C=C1C (stereo partly specified) | -28.5% (active) | 72.4% | 1.69% (active) | -88.1% (active) | 4.93% (active) | -4.43% (active) |  | 9.27% (active) | -6.66% (active) | -26.4% (active) | -23.6% (active) | -20.5% (active) | 29.6% | 57.6 | -7.08% (active) | -75.4% (active) | 29.1% | -6.45% (active) | 12 | 71.2%
O=C1Nc2c(ccc(Cl)c2Cl)/C1=C/c1ccc([N+](=O)[O-])cc1 | 99.1% | 84.3% | 126% | 79.7% | 103% | 87.8% |  | 2.94% (active) | 96.3% | 69.7% | 90.1% | 95.1% | 100% | 93.8 | 98.6% | 108% | 100% | 93.9% | 98.1 | 99.4%
O=[N+]([O-])c1cccc(-c2nc(-c3ccc(Cl)cc3Cl)cn2-c2ccccc2)c1 | 52.4% | -8.4% (active) | 11.5% | 2.03% (active) | 29.3% | -52.1% (active) |  | 95.5% | 45.4% | -65% (active) | 61.7% | -59.2% (active) | -93.3% (active) | 33.4 | 29.7% | -55.9% (active) | -38.8% (active) |  | 12.1 | -33.2% (active)
CCCN=C(N)c1ccc(NC(=O)c2ccc(C(=O)Nc3ccc(C(N)=NCCC)cc3)cc2)cc1 | 97.2% | 96.1% | 93.1% | 79.8% | 99% | 91.8% | 95 | 108% | 78.2% |  | 90.6% | 95.7% | 99.7% | 95.6 | 96.6% | 102% | 102% | 98.4% | 94.8 | 
CC(C)(O)C1CCCN1C(=O)c1ccccc1I (stereo unspecified) | 132% | 97.7% | 95% | 82.7% | 107% | 105% |  | 41.1% | -67.6% (active) | 106% | 92.6% | 109% | 25.4% | 89.8 | 87.6% | 92.5% | 85.7% | 87.8% | 87.3 | 73.6%
